ELG1 genotoxic = inducers of genotoxicity in HEK293T ELG1-luciferase cells; 1.3% of 330,000 active; HEK293T ELG1-luciferase reporter, luminescence, 16 h; Potency, µM (highest dose often 46 µM), for inactives: top-dose activity change, positive = activation, actives largely listed as activators; AID 504466; further: % of control where 0% means no effect; nearly all actives have a fitted effect of over 60% in size
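Genotoxic stress is detected as increased luminescence from luciferase-tagged ELG1 in HEK293T cells, measured with ONE-Glo after a 16 hr treatment at 37 °C.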
NPC1 promoter act = NPC1 promoter activation; Huh7 NPC1 promoter luciferase reporter, 24 h; Potency, µM (doses to about 9.22 µM), inactives show at the top dose activation, usual class: activators; 2.4% of 320,000 active; further: % of control where 0% means no effect; nearly all actives have a fitted effect of over 60% in size
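Stably transfected Huh7 (NPC1 promoter→luciferase), 1500 cells/well in Opti-MEM + 10% FBS, 2 h settle, then compound 24 h at 37 °C. Luminescence after 10 min with Amplite reagent.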
FLuc modulator = firefly luciferase modulation, counter-screen for miR-21 project; P08659; Potency, µM (top dose mostly 57.5 µM), for inactives: top-dose activity change, negative = inhibition, hits mostly inhibitors; purified FLuc, Km substrates, luminescence inhibition; 6.9% of 360,000 active;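 further: plate controls were vehicle for no effect and reference inhibitor for full effect; nearly all actives have a fitted effect of over 55% in size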
Target sequence (P08659 whole entry, looked up): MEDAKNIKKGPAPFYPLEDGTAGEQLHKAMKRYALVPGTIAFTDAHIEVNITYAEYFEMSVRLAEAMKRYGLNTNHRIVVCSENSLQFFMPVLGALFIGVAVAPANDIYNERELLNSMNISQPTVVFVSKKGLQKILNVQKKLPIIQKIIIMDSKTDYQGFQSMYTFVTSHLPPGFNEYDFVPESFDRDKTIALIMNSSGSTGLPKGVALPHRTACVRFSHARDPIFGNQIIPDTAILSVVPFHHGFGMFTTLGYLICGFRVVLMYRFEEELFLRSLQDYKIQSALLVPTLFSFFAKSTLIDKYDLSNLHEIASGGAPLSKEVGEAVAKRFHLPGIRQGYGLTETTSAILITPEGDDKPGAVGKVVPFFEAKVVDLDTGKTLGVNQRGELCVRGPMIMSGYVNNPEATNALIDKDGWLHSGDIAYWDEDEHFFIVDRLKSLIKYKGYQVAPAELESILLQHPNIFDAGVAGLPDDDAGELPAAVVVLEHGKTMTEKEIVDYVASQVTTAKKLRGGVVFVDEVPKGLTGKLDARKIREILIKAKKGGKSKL
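Purified P. pyralis luciferase (10nM final) with 10uM D-luciferin and 10uM ATP (Km levels) in 50mM Tris acetate pH 7.5, 10mM Mg acetate, 0.01% Tween-20, 0.05% BSA; qHTS 6-point titration, ~60 µM downward; luminescence read.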
SMN2 splice up = increases expression of the SMN2 splice variant; AID 1458; 2.8% of 210,000 active; HEK293 SMN2-luciferase splicing reporter, luminescence, 30-36 h; Potency, µM (doses to about 46.1 µM), without a hit: at the top dose activity change, positive = activation, actives largely listed as activators; further: % of control where 0% means no effect; nearly all actives have a fitted effect of over 55% in size
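HEK293 cells carry an SMN2 […]–luciferase reporter in which exon 7 inclusion puts luciferase in frame. Cells were plated 10-12 h before compound addition, then incubated 30-36 h at 37C. ONE-Glo luminescence was read; sodium butyrate at 4.5 mM final served as control.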
Rab9 promoter act = activates the Rab9 promoter; Huh7 Rab9 promoter-luciferase reporter, luminescence, 24 h; 2.8% of 320,000 active; AID 485297; Potency, µM (titrated, usually from 9.22 µM), without a hit: at the top dose activation, negative = inhibition, actives largely listed as activators; further: % of control where 0% means no effect; nearly all actives have a fitted effect of over 60% in size
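Luciferase signal after 10 min detection reagent at ambient indicates Rab9 promoter upregulation; stably transfected Huh7 cells were treated 24 h with compound in DMSO at 37 °C, 5% CO2.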
ELG1 repair inh = blocks ELG1-dependent DNA repair in HEK293T cells | Potency, µM (series often up to 46.1 µM), for the others: top-dose activity change, negative = inhibition, most hits filed as inhibitors | 2.3% of 330,000 active | HEK293T ELG1-luciferase reporter, luminescence, 16 h; DNA damage induced by 5-fluorouridine; further: on the % scale 0 is the no-effect control and ±100 the full control effect; nearly all actives have a fitted effect of over 55% in size
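Step one: seed 2,000 cells per well. Step two: pin-transfer compound or DMSO alongside 5-fluorouridine. Step three: incubate 16 hr, 37 °C, 5% CO2. Step four: add ONE-Glo, wait 30 min, read luminescence.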
* hit, by the source's call; ! = a repeat was not active; [ ] = another dose, or the depositor's remark. Compounds with a hit are over-represented: about 9.2% of the library has one in this group of screens. The call rests on the fitted dose curve; in most records, active means well fitted curve in the direction sought with a large enough effect; inconclusive means small, poorly fitted or top-dose-only effect, or another doubt; inactive means no such curve, though single readings can be large; an effect the other way counts as inactive or inconclusive. Potency means the concentration at half of the fitted maximal effect.

Screening c1csc(-c2ccc(N3CCOCC3)nn2)c1 returned ELG1 genotoxic inconclusive, NPC1 promoter act 0.398µM*, FLuc modulator 2.39µM*, Rab9 promoter act 0.501µM* and ELG1 repair inh inconclusive.
Screening Cc1cnc(C(=O)OCC(=O)N2CCN(S(=O)(=O)c3ccc(Cl)cc3)CC2)cn1 returned ELG1 genotoxic 1.0%, NPC1 promoter act -5.4%, FLuc modulator 0.4%, Rab9 promoter act -3.1% and ELG1 repair inh -0.1%.
Screening CC(C)=NNc1nc2sc3c(c2c(=O)[nH]1)CC(C)(C)OC3 returned ELG1 genotoxic 0.1%, NPC1 promoter act 0.7%, FLuc modulator 15.1µM*, SMN2 splice up -0.3%, Rab9 promoter act -4.4% and ELG1 repair inh 7.0%.
For O=C(COc1ccc(Cl)cc1)Nc1ccc(NC(=O)c2ccco2)cc1 the results were ELG1 genotoxic inconclusive, NPC1 promoter act 16.1%, FLuc modulator 1.0%, Rab9 promoter act 12.7% and ELG1 repair inh inconclusive.
For Cc1cnc(=O)[nH]c1SCc1ccccc1F the results were ELG1 genotoxic -0.1%, NPC1 promoter act -4.9%, FLuc modulator 0.5%, Rab9 promoter act -1.2% and ELG1 repair inh 0.0%.
`COc1ccc(CN(CC2CCCO2)C(=O)CN2C(=O)C(C)Oc3ccc(C)cc32)cc1OC` (stereo not given) gave ELG1 genotoxic -9.4%, NPC1 promoter act -1.4%, FLuc modulator -1.9%, SMN2 splice up 6.8%, Rab9 promoter act -2.9% and ELG1 repair inh 8.2µM*.
`O=C1C=C(c2ccccc2)OC(=O)C1C(=O)c1ccccc1` (stereo not given) gave ELG1 genotoxic 2.2%, NPC1 promoter act 2.4%, FLuc modulator 23.9µM*, SMN2 splice up -8.1%, Rab9 promoter act 4.3% and ELG1 repair inh 41.6%.
Screening CCOC(=O)N1CCC(=NNC(=O)c2cc3ccccc3cc2O)CC1 returned ELG1 genotoxic -1.6%, NPC1 promoter act -0.9%, FLuc modulator inconclusive, SMN2 splice up 6.4%, Rab9 promoter act -1.6% and ELG1 repair inh 5.2%.
Cc1c(NC(=O)c2ccccc2NC(=O)COc2ccccc2)cccc1C(=O)O was read as ELG1 genotoxic -8.5%, NPC1 promoter act -0.9%, FLuc modulator -14.6%, Rab9 promoter act 2.4% and ELG1 repair inh 9.1%.
Screening Cc1cccc(OCC(=O)Nc2ccc3c(c2)OCCO3)c1 returned ELG1 genotoxic 6.51µM*, NPC1 promoter act inconclusive, FLuc modulator 6.01µM*, SMN2 splice up 9.6%, Rab9 promoter act 3.16µM* and ELG1 repair inh inconclusive.
CCOC(=O)Cc1c(C)nc(Cc2ccc(OC(C)C)cc2)[nH]c1=O was read as ELG1 genotoxic -8.2%, NPC1 promoter act -2.3%, FLuc modulator -3.2%, SMN2 splice up -14.4%, Rab9 promoter act -0.7% and ELG1 repair inh -7.4%.
O=C(NCc1cccc(F)c1)C1CCC(=O)N(CC2CCCCC2)C1 (stereo not given) was read as ELG1 genotoxic 2.5%, NPC1 promoter act 0.2%, FLuc modulator 1.5%, Rab9 promoter act 3.1% and ELG1 repair inh 0.6%.
`Cc1cc(N2CCC(C)CC2)nc2cccc(O)c12` gave ELG1 genotoxic 8.3%, NPC1 promoter act 3.7%, FLuc modulator 23.9µM*, SMN2 splice up -24.2%, Rab9 promoter act 3.5% and ELG1 repair inh 4.8%.
For CCc1ccccc1NC(=O)CC(c1ccc(F)cc1)N1Cc2ccccc2C1=O (stereo not given) the results were FLuc modulator 6.4%.
For Cc1cc(N=Nc2c(O)c3ccccc3[nH]c2=O)ccc1N=Nc1ccc(C(=O)N(C)C)cc1 the results were ELG1 genotoxic 17.4%, NPC1 promoter act inconclusive, FLuc modulator inconclusive, Rab9 promoter act inconclusive and ELG1 repair inh inconclusive.
Screening O=C(NC(=S)Nc1ccccn1)c1ccco1 returned ELG1 genotoxic inconclusive, NPC1 promoter act 2.24µM*, FLuc modulator 21.3µM*, SMN2 splice up 10µM*, Rab9 promoter act 2µM* and ELG1 repair inh inconclusive.
Screening Cc1cc(-c2ccc(Cl)cc2)n2nc(N)nc2n1 returned ELG1 genotoxic inconclusive, NPC1 promoter act -2.9%, FLuc modulator 2.9%[2.3 µM], Rab9 promoter act 2.2% and ELG1 repair inh inconclusive.

Assay outcomes from PubChem BioAssay.
